± gives the standard deviation.
Test system: MILI (PIWIL2) piRISC loaded with piRNA #1 (26 nt);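 note: 1 nM active piRISC with 0.1 nM target library at 33 °C single turnover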
Assay: pre-steady-state target cleavage rate (min^-1); guide: piRNA #1 5'p-UGAGGUAGUAGGUUGUAUAGUAUCCA; higher = faster piRNA-guided slicing of the target
Conditions: auxiliary factor: 500 nM mouse GTSF1
How it was run: (§1)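 Reactions were run for 0–8 or 0–960 min at 33 °C in HEPES–potassium acetate buffer, combining 1 nM active affinity-purified piRISC with one synthetic guide, […] transcribed, DNA-blocked target RNA library and, in some cases, 500 nM GTSF1 partner protein. Sequencing of uncleaved targets followed, with normalisation to depth and to weakly complementary targets. Three trials were pooled, k3 was capped at 0.0001 min^-1, and the pre-steady-state cleavage rate was taken from a burst-and-steady-state fit.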

Sequence | pre-steady-state target cleavage rate
GGAGAGGAUAUCUAUACAACCUACUACCUCA | 0.0599 ± 0.0073
GGAGACCAUACUAUACAACCUACUAUCUCA | 0.136 ± 0.013
GGAGAGGAUACUAUACCAACCUACUACCUCA | 0.0443 ± 0.0084
GGAGAGGAUUCUAUACAACCAACUACCUCA | 0.00507 ± 0.0028
GGAGAGGAUACUAUUCAACCUACAACCUCA | 0.0909 ± 0.01
GGAGACGAUACUCUACAACCUACUACCUCA | 0.176 ± 0.012
GGAGACGAUAGUAUACAACCUACUACCUGA | 0.113 ± 0.017
GGAGACCUUACUAUACAACAUACUACCUCA | 0.0732 ± 0.0077
GGAGACGUUUCUAUACAACCUACUACCUCA | 0.105 ± 0.013
GGAGACCAUACUAUACAACCUAGAUCCUCA | 0.0232 ± 0.0082
GGAGAGGAUAGUAUACAUCCUACUACCUCA | 0.0609 ± 0.011
GGAGAGGACUACUAUACAACCUACUACCUCA | 0.186 ± 0.016
GGAGAGCAUACUAUACAACCUACUACGUCA | 0.112 ± 0.017
GGAGUGCGAUACUAUACAACCUACUACCUCA | 0.206 ± 0.013
GGAGACCUUACUAUGACAACCUACUACCUCA | 0.179 ± 0.018
GGAGACCUAACUAUACAACCUACUACCACA | 0.176 ± 0.038
GGAGUGGAUACUAUACAAGCUACUAGCUCA | 0.0419 ± 0.0091
GGAGACGAUACCUAUACAACCUACUACCUCA | 0.104 ± 0.025
GGAGACGAUACUAUACAACCUACUACCGUCA | 0.125 ± 0.023
GGAGACGCUACUAUACAACCUACUACCUCA | 0.228 ± 0.019

Sequence | pre-steady-state target cleavage rate
GGAGUGCAUACUAUACAAGCUACUACCUCA | 0.213 ± 0.014
GGAGACGAUACUAUACAACCUACUACCUCA [g2:g24:cont:t1A] | 0.21 ± 0.018
GGAGUGGAUAUCUAUACAACCUACUACCUCA | 0.0708 ± 0.0091
GGAGAGGAUACUAUACAACCUACUACUUCA | 0.153 ± 0.015
GGAGUGGAUCUAUACAACCUACUACCUCA | 0.155 ± 0.011
GGAGAGGAUACUAUACAACACUACUACCUCA | 0.00372 ± 0.0023
GGAGAGGAUACUAGACAACCUACUACCUCA | 0.118 ± 0.01
GGAGACCUAACUAUACAAGCUACUACGUCA | 0.152 ± 0.033
GGAGACGAUACUAUACAACAUACUACCUCA | 0.0988 ± 0.0095
GGAGAGGAUACAAUACAACCUACUACCACA | 0.146 ± 0.015
GGAGAGGAUACUAUACAACCUACUACCAUCA | 0.0616 ± 0.0087
GGAGUGGAUACUAUACAACCGUACUACCUCA | 0.00369 ± 0.0022
GGAGACGACACUAUACAACCUACUACCUCA | 0.214 ± 0.025
GGAGAGGAUACUAUUCAACCUACUUCCUCA | 0.0111 ± 0.0046
GGAGUGGAUAACUAUACAACCUACUACCUCA | 0.0667 ± 0.0071
GGAGAGGAUACAAUACAACCAACUACCUCA | 0.00985 ± 0.0026
GGAGACCUUACUAUACAACCUACGACCUCA | 0.113 ± 0.012
GGAGAGGAAACUAUACAACCUACUACCUGA | 0.047 ± 0.014
GGAGACGAUUCUAUACAACCUACUAGCUCA | 0.12 ± 0.013
GGAGACCUAACUAUACAACCUAAUACCUCA | 0.0504 ± 0.013

Test system: EfPiwi piRISC loaded with piRNA #1 (26 nt)
Assay: pre-steady-state target cleavage rate (min^-1); auxiliary factor: 500 nM Ephydatia muelleri Gtsf1; guide: piRNA #1 5'p-UGAGGUAGUAGGUUGUAUAGUAUCCA; MIWI and MILI are mouse PIWI proteins and EfPiwi is from a freshwater sponge; tags in brackets are library labels; higher = faster piRNA-guided slicing of the target
Conditions: not given
How it was run: as §1

Sequence | pre-steady-state target cleavage rate
GGAGAGGAUAUCUAUACAACCUACUACCUCA | 0.00594 ± 0.0046
GGAGACCAUACUAUACAACCUACUAUCUCA | 0.00899 ± 0.0033
GGAGAGGAUACUAUACCAACCUACUACCUCA | 0.00837 ± 0.0039
GGAGAGGAUUCUAUACAACCAACUACCUCA | 0.00361 ± 0.0027
GGAGAGGAUACUAUUCAACCUACAACCUCA | 0.00238 ± 0.0017
GGAGACGAUACUCUACAACCUACUACCUCA | 0.00744 ± 0.0035
GGAGACGAUAGUAUACAACCUACUACCUGA | 0.0032 ± 0.0023
GGAGACCUUACUAUACAACAUACUACCUCA | 0.00974 ± 0.0063
GGAGACGUUUCUAUACAACCUACUACCUCA | 0.0117 ± 0.0062
GGAGACCAUACUAUACAACCUAGAUCCUCA | 0.00423 ± 0.0039
GGAGAGGAUAGUAUACAUCCUACUACCUCA | 0.00316 ± 0.0022
GGAGAGGACUACUAUACAACCUACUACCUCA | 0.00553 ± 0.0037
GGAGAGCAUACUAUACAACCUACUACGUCA | 0.00351 ± 0.0025
GGAGUGCGAUACUAUACAACCUACUACCUCA | 0.136 ± 0.044
GGAGACCUUACUAUGACAACCUACUACCUCA | 0.00456 ± 0.0042
GGAGACCUAACUAUACAACCUACUACCACA | 0.00545 ± 0.0034
GGAGUGGAUACUAUACAAGCUACUAGCUCA | 0.00331 ± 0.0021
GGAGACGAUACCUAUACAACCUACUACCUCA | 0.0601 ± 0.023
GGAGACGAUACUAUACAACCUACUACCGUCA | 0.00873 ± 0.0037
GGAGACGCUACUAUACAACCUACUACCUCA | 0.163 ± 0.051

Sequence | pre-steady-state target cleavage rate
GGAGUGCAUACUAUACAAGCUACUACCUCA | 0.00482 ± 0.002
GGAGACGAUACUAUACAACCUACUACCUCA [g2:g24:cont:t1A] | 0.0773 ± 0.024
GGAGUGGAUAUCUAUACAACCUACUACCUCA | 0.00883 ± 0.0052
GGAGAGGAUACUAUACAACCUACUACUUCA | 0.121 ± 0.05
GGAGUGGAUCUAUACAACCUACUACCUCA | 0.0612 ± 0.029
GGAGAGGAUACUAUACAACACUACUACCUCA | 0.00804 ± 0.0043
GGAGAGGAUACUAGACAACCUACUACCUCA | 0.0121 ± 0.0055
GGAGACCUAACUAUACAAGCUACUACGUCA | 0.004 ± 0.0035
GGAGACGAUACUAUACAACAUACUACCUCA | 0.00522 ± 0.0024
GGAGAGGAUACAAUACAACCUACUACCACA | 0.00265 ± 0.0022
GGAGAGGAUACUAUACAACCUACUACCAUCA | 0.00705 ± 0.0029
GGAGUGGAUACUAUACAACCGUACUACCUCA | 0.00658 ± 0.0027
GGAGACGACACUAUACAACCUACUACCUCA | 0.114 ± 0.038
GGAGAGGAUACUAUUCAACCUACUUCCUCA | 0.00313 ± 0.0024
GGAGUGGAUAACUAUACAACCUACUACCUCA | 0.0101 ± 0.0044
GGAGAGGAUACAAUACAACCAACUACCUCA | 0.00366 ± 0.0019
GGAGACCUUACUAUACAACCUACGACCUCA | 0.00282 ± 0.0024
GGAGAGGAAACUAUACAACCUACUACCUGA | 0.0041 ± 0.0024
GGAGACGAUUCUAUACAACCUACUAGCUCA | 0.00278 ± 0.0019
GGAGACCUAACUAUACAACCUAAUACCUCA | 0.00511 ± 0.0036

Reference: the supplement of paper PMC10338343
